Experimental data: PubChem BioAssay AID652039 (The Scripps Research Institute Molecular Screening Center, 2013)
In all, about 370,000 compounds went through this assay and about 3,300 (0.89%) were called active. The sample holds actives, similar compounds and a random draw of the others, so the mix is not that of the screen.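 The calls were made as follows: active = activation above the mean of all tested compounds plus 3 SD, computed per campaign excluding outliers beyond control limits (cut at about 13% in these data); inactive = the rest.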

What follows are compounds tested against Kallikrein-7 (Homo sapiens) (UniProt P49862) (assay: proKLK7 zymogen activators, primary screen, biochemical, fluorescence intensity (AID 652039)). Details: purified proKLK7, EDANS-DABCYL substrate fluorescence; at 7 µM; active compounds read high; 100% is mature enzyme control, 0% vehicle.
Chain of Kallikrein-7 (Homo sapiens) (P49862 whole entry, looked up): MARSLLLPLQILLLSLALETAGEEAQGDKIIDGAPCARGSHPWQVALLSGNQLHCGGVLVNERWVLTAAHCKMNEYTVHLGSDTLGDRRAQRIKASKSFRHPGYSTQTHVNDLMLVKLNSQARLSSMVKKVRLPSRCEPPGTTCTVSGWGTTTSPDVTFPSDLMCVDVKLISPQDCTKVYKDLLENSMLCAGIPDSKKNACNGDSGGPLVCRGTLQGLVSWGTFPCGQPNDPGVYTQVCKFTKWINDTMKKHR

activation, inactive:
Cc1ccc(OCc2nnc(NC(=O)OCC(C)C)s2)cc1 -0.08%, COc1cc(/C=N/N=C(\N)c2nonc2N)cc(OC)c1OC 0.13%, COc1ccccc1NC(=O)C(C)OC(=O)c1ccc(-n2cnnn2)cc1 (stereo not drawn) -0.16%, CCOC(=O)CN1C(=O)C(O)(CC(=O)c2ccccn2)c2ccccc21 (stereo not drawn) 0.64%, C=CCN1C(=O)[C@H](CC(=O)N2CCN(C(=O)OCC)CC2)[C@@]2(C(=O)OCC)CCCC=C12 -0.4%, Nc1c(-c2ccc(F)cc2)cnc2ncnn12 0.09%, CCOC(CNC(=O)C(=O)NCC(c1ccco1)N1CCN(c2ccc(OC)cc2)CC1)OCC (stereo not drawn) -0.14%, COC(=O)[C@]12C[C@H](CC(=O)N3CCOCC3)C(=O)N(Cc3ccc(Cl)cc3Cl)C1=C[C@H](COCc1ccccc1)O[C@@H]2C 0.05%, O=C(NCCN1CCN(Cc2ccccc2)CC1)c1cc2c(=O)[nH]c3ccccc3c2s1 -1.14%, CC(C)(C)C(=O)N1CCC[C@@]1(CO)C(=O)O 0.12%, CC(=O)Nc1ccc(OC[C@@H](O)CN2CCC(C(O)(c3ccccc3)c3ccccc3)CC2)cc1 0.22%, O=C(/C=C/c1cn(-c2ccccc2)nc1-c1ccc2c(c1)OCCO2)NCCCN1CCOCC1 -1.99%, COc1cccc(CNC(=O)C2CCCN(c3nc4ccccc4o3)C2)c1OC (stereo not drawn) 0.61%, C[C@@H](Nc1nc(-c2ccccc2)nc2c1oc1ccccc12)C(=O)O -0.64%, CN(C)Cc1cn(-c2ccc(-c3noc4c3C(=O)N(CC(=O)N3CCOCC3)CC4)cc2)nn1 -0.76%, Cc1cc(C(=O)OCC(=O)NCc2ccco2)c(C)n1-c1ccccc1 0.45%, C=CCN1C(=O)[C@@H](CC(=O)NCCCOCCCC)[C@]2(C(=O)OCC)CCCCC/C=C/12 0.01%, CC(C)Oc1ccc(CCc2nnc(SCC(=O)O)n2-c2ccccc2)cc1 0.35%, COC(=O)C1CN(CC(C)C)CCS(=O)(=O)N1Cc1ccc(C)cc1 (stereo not drawn) -0.1%, COc1ccc(Cn2cc(COC(=O)N(C)Cc3ccccc3)nn2)cc1 0.16%, Cc1cc(N2CCN(C)CC2)nc2ccc(NC(=S)N3CCOCC3)cc12 7.61%, COc1ccc([C@H]2OC(=O)C[C@H]2C(=O)N2CCN(c3ccccc3F)CC2)cc1OC -0.74%, CC(NCc1ccco1)C(=O)N1CCCCC1 (stereo not drawn) 0.56%, Cc1ccc(C(=O)C2CCN(CC(=O)NCCC(C)C)CC2)cc1 1.04%, Clc1ccc2nc(-c3ccccc3)nc(C(Cl)Cl)c2c1 -0.5%, COC(=O)[C@]12C[C@H](CC(=O)NCc3cccc4ccccc34)C(=O)N(CCc3ccc(OC)c(OC)c3)C1=C[C@H](C1CCCC1)O[C@@H]2C 0.51%, COc1ccc(CSc2nnc(-c3cccc(C)c3)n2C)cc1 -0.66%, CCC(C)(C)NC(=O)C(c1ccccn1)N(C(=O)c1csnn1)c1ccccc1 (stereo not drawn) 0.19%, CCCNC(=O)Nc1ccc2c(c1)C(=O)N(C)[C@H]1CC[C@H](CC(=O)NCC3CCCCC3)O[C@@H]1CO2 0.14%, COc1cccc(N2CCN(CC(=O)N(C)Cc3ccc(F)cc3)CC2)c1 0.13%, c1csc(-c2nnc(SCc3nc4ccccc4[nH]3)o2)c1 1.12%, COc1ccc(-n2c(COc3ccc(C)cc3)nnc2SCC(=O)Nc2ccc(Oc3ccccc3)cc2)cc1 -0.88%, NC(N)=Nc1nc2ccc(Br)cc2c(=O)[nH]1 -0.15%, Cc1ccc(-n2c(SCC(=O)Nc3ccc(S(=O)(=O)Nc4nccs4)cc3)nnc2-c2ccccn2)cc1 0.68%, C[C@@H](NC(=O)c1ccccc1OCC(=O)Nc1ccc(I)cc1)C(=O)N(C)Cc1ccccc1 -0.35%, COC(=O)C[C@@H]1CC[C@@H]2[C@H](COc3ccc(NC(=O)c4cccc(F)c4)cc3C(=O)N2C)O1 -0.18%, O=S(=O)(c1ccccc1)N1CCC(c2nc3ccccc3o2)CC1 -0.13%, Cc1ccc(CSc2nnc(SCC(=O)NN=Cc3cc(Br)ccc3F)s2)cc1 -0.39%, Cc1cc(=O)[nH]c(SCC(=O)Nc2ccc(Cl)cc2C)n1 -0.02%, COc1ccc(/C=C2\CC3(OC(C)=O)CCCN2C3)cc1 (stereo not drawn) 0.04%, COCCCNC(=O)/C(C#N)=C/c1c(N2CCCCCC2)nc2ccccn2c1=O 8.31%, O=C1c2ccccc2NC(c2ccccc2O)N1NS(=O)(=O)c1ccccc1 (stereo not drawn) 6.73%, CCOC(=O)[C@]12CCCC=C1N(Cc1ccc(OC)cc1)C(=O)[C@@H]2CC(=O)N1CCOCC1 -0.23%, CCCCNC(=O)C[C@H]1C(=O)N(Cc2ccc(OC)cc2)C2=CCCC[C@@]21C(=O)OCC -0.1%, O=C(NCc1ccc(Cl)cc1)C1CCCN(c2nc3ccccc3o2)C1 (stereo not drawn) 0.03%, Nc1nc2cc(Cl)ccc2n1N 0.42%, O=C(CSc1nnc(-c2ccccn2)n1-c1ccccc1)Nc1ccc2cn[nH]c2c1 0.28%, Cc1ccc(-n2c(SCC(=O)Nc3ccc(S(=O)(=O)Nc4nccs4)cc3)nnc2-c2cccnc2)cc1 0.82%, COc1ccc(C#CCNCc2ccc(OC)cc2OC)cc1 0.52%, Cc1cccc(C)c1NC(=O)COC(=O)c1c(C)nn(-c2ccccc2)c1C 0.05%, CCOC(=O)C1CCCN(C(=O)c2cccc(S(=O)(=O)N3CCOCC3)c2)C1 (stereo not drawn) -0.32%, CC(=O)Nc1ccc(S(=O)(=O)Nc2ccc(-c3ccc4nnc(C)n4n3)cc2)cc1 0.05%, COCCCNC(=O)C[C@H]1C[C@@]2(C(=O)OC)C(=C[C@H](C(C)(C)C)O[C@@H]2C)N(Cc2ccc(Cl)cc2Cl)C1=O -0.25%, O=C(CCCCCN1C(=O)C2C3C=CC(C3)C2C1=O)Nc1ccccc1 (stereo not drawn) -1.05%, C=CCN1C(C(=O)OC)CN(Cc2cn(Cc3ccccc3)nn2)CCS1(=O)=O (stereo not drawn) 0.39%, CC(C)c1ccc(C(=O)OC2CCOC2=O)cc1 (stereo not drawn) -0.06%, Cc1ccccc1NC(=O)C1CCN(c2ncccn2)CC1 0.11%, CN(C(=O)CCn1c(=S)oc2ccccc21)C1CCCCC1 -0.28%, Cc1cc(=O)oc2c1ccc1ccccc12 -3.76%, O=C(NC1CCC1)c1ccc(C#CC2CC2)cn1 0.73%, Cc1cccc(C(=O)Nc2c(-c3ccc(F)cc3)nc3ncccn23)c1 8.91%, Cc1nc2ccccc2nc1CC(O)(c1ccccc1)c1ccccc1 -0.46%, Cc1nc(N=C(N)N)nc2c(C)cccc12 -0.57%, O=C1CCC2(CCC(c3ccc(Cl)cc3)CC2)N1CCO (stereo not drawn) -0.69%, CC(C)CNc1cccc2c1S(=O)(=O)N(Cc1cn(Cc3ccccc3C(F)(F)F)nn1)Cc1ccccc1O2 -7.19%, CN1CCCc2nc(-c3ccccc3)ccc21 7.88%, COC[C@@H]1CCCN1c1ccc2c(c1)O[C@H](C)CCN(C1CC1)S2(=O)=O -0.36%, Cc1c(OC(C)C(=O)N[C@@H](Cc2ccccc2)C(=O)O)ccc2c3c(c(=O)oc12)CCCC3 (stereo partly drawn) -18.9%, CCOC(=O)c1cccc(NC(=O)CN(C)S(=O)(=O)c2ccc(-c3cocn3)s2)c1 -0.02%

activation, active:
Cc1nn(-c2ccccc2)c(C)c1NC(=O)COC(=O)c1cc(Cl)ccc1O 24.7%, C/C(=C\c1ccccc1)C1NC(=O)c2c(sc3c2CCCC3)N1 (stereo not drawn) 12.6%, CCOC(=O)COc1cc(OCC(=O)OCC)c2c(=O)cc(-c3ccccc3)oc2c1 13.1%, CNc1cncc(-c2ccc(NS(C)(=O)=O)cc2)n1 128%, Cc1cc(=O)oc2c3c(cc(OCC(=O)N[C@H](C(=O)O)c4ccccc4)c12)OC(C)(C)CC3 47.5%, O=C(O)c1ccc2c(c1)C(=O)N(c1ccc(/C=C/C(=O)c3ccccc3)cc1)C2=O 108%, CCOCCCNC(=O)c1cc2c(=O)n3ccccc3nc2s1 40.6%, COCCN(CCOC)c1nc(N)c2c(N)nc3c(c2c1C#N)CC(=O)N3Cc1ccc(Cl)cc1 50.3%, CN(C(=O)COc1ccccc1)c1nnc(-c2ccncc2)s1 15.3%, CCN1CCN(C(=O)c2cc3cc4ccc(OC)cc4nc3s2)CC1 68.7%, COC(=O)Cc1nc2c(N)nc(N)nc2[nH]c1=O 29.9%, COc1cccc2sc3cc(NCC[C@@H]4CCCN4C)ccc3c(=O)c12 41.5%, Cc1ccsc1-c1cc(C(=O)O)c2c(ccc3ccccc32)n1 12.6%, COc1cc(/C=N\NC(=O)c2nonc2N)c(OC)cc1Br 163%, Nc1ccccc1-c1nc2ccncc2[nH]1 86.7%, C[C@@H]1C(c2ccc(F)cc2)=NN(c2ccc(Br)cc2)[C@H]1C(=O)N1CCOC1=O 37.1%, CC(C)(C)OC(=O)c1c(N)n(CCCN2CCCC2=O)c2nc3ccccc3nc12 62.5%, CCOC(=O)c1[nH]c2ccc(OC)cc2c1NC(=O)CCN1CCN(Cc2ccccc2)CC1 13.4%, CCOC(OCC)c1ccc(/C=C\c2nccc(N)n2)cc1 47.7%
